Pf growth 48h: inhibits P. falciparum growth in the first generation, 48 h | P. falciparum luciferase growth in erythrocytes, 48 h | Potency, µM (titrated, usually from 28.7 µM), hits mostly inhibitors | actives 5.9% (n = 310,000)
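Here the parasites carry a stable luciferase gene and grow inside erythrocytes in Albumax-based RPMI medium with compound for one erythrocytic cycle. Activity is scored as loss of luminescent signal.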
SARS PLpro yeast: inhibitors of SARS-CoV papain-like protease in yeast | S. cerevisiae expressing SARS-CoV PLpro, growth rescue | Potency, µM (highest dose often 32.9 µM), hits mostly activators | actives 0.19% (n = 330,000) | AID 485353; calls by dose curve; further: nearly all actives have a fitted effect of over 55% in size
AMA1 RON2 block: inhibitors of Plasmodium falciparum AMA1-RON2 interaction. AlphaScreen AMA1-biotinylated RON2 peptide binding. Potency, µM (highest dose often 58.2 µM), usual class: inhibitors. actives 0.2% (n = 360,000). AID 720542; further: nearly all actives have a fitted effect of over 45% in size
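AMA1 (3D7) with his tag at 25 nM final met compounds first, then biotinylated RON2 peptide at 25 nM; detection used donor plus acceptor beads, 10 µg/mL apiece, read by AlphaScreen after 30 min at room temperature.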
Pf growth 96h: P. falciparum growth inhibition at 96 hour, primary screen for plastid delayed-death inhibitors. actives 6.9% (n = 320,000). Potency, µM (highest dose often 28.7 µM), usual class: inhibitors. P. falciparum luciferase reporter growth, 96 h
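P. falciparum expressing integrated firefly luciferase, in erythrocytes at 2% hematocrit, 0.05% parasitemia, incubated with compounds 96 h at 37 C, 5% CO2. Growth inhibition read as loss of luminescence; two-generation exposure targets delayed-death apicoplast inhibitors.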
A number is an active result; [ ] = another dose, or the depositor's remark. A selection: hits, their analogues and other compounds. The true share with any hit is near 9.4%. Unless noted, the call rests on the fitted dose curve; in most records, active means well fitted curve in the direction sought with a large enough effect; inconclusive means small, poorly fitted or top-dose-only effect, or another doubt; inactive means no such curve, though single readings can be large; an effect the other way counts as inactive or inconclusive.

For CCn1nc2cc(C(=O)NCC34CC5CC(CC(C5)C3)C4)ccc2c1OC the results were Pf growth 48h 11.7µM, SARS PLpro yeast inactive, AMA1 RON2 block inactive and Pf growth 96h inactive.
`CN(C)c1ncc([N+](=O)[O-])cc1C(F)(F)F` gave Pf growth 48h 0.74µM, SARS PLpro yeast inactive, AMA1 RON2 block inactive and Pf growth 96h inactive.
COc1ccc(CCn2c(N)c(C#N)c3nc4ccccc4nc32)cc1OC was read as Pf growth 48h 5.9µM, SARS PLpro yeast inactive, AMA1 RON2 block inactive and Pf growth 96h inactive.
`COc1ccccc1NC(=O)C(=O)NCC(c1ccco1)N1CCc2ccccc2C1` (stereo not given) gave Pf growth 48h 5.2µM, SARS PLpro yeast inactive, AMA1 RON2 block inactive and Pf growth 96h inconclusive.
`CC(OC(=O)c1ccc(NS(=O)(=O)c2ccc3[nH]c(=O)[nH]c3c2)cc1)C(=O)Nc1ccc(Cl)cc1` (stereo not given) gave Pf growth 48h 0.83µM, SARS PLpro yeast inactive, AMA1 RON2 block inactive and Pf growth 96h 0.59µM.
`O=C(N/N=C/c1cc([N+](=O)[O-])ccc1O)c1ccncc1` gave Pf growth 48h 8.28µM, SARS PLpro yeast inactive, AMA1 RON2 block inactive and Pf growth 96h inconclusive.
`Cc1ccc(S(=O)(=O)N2CCC(=O)N([C@H](COCc3ccc(Cl)cc3)C(C)C)CC2)cc1` gave AMA1 RON2 block inactive.
`Cc1ccc2c(CN3CCN(Cc4ccccc4)CC3)cc(=O)oc2c1C` gave Pf growth 48h inactive, SARS PLpro yeast inactive, AMA1 RON2 block inconclusive and Pf growth 96h inconclusive.
For CCOc1cc(CNc2ccc(S(N)(=O)=O)cc2)cc(Cl)c1OC the results were Pf growth 48h inactive, SARS PLpro yeast inactive, AMA1 RON2 block inactive and Pf growth 96h inactive.
O=C(Nc1ccc(F)cc1F)N1CCCN(c2ccc([N+](=O)[O-])cn2)CC1 was read as Pf growth 48h inconclusive, SARS PLpro yeast inactive, AMA1 RON2 block inactive and Pf growth 96h inconclusive.
Screening COCCOC(=O)C1=C(C)N=C2SCCC(=O)N2C1c1ccc(C(=O)OC)cc1 (stereo not given) returned Pf growth 48h inactive, SARS PLpro yeast inactive, AMA1 RON2 block inactive and Pf growth 96h inconclusive.
For O=C(CCN1CCN(CCO)CC1)Nc1ccc(C2CCCC2)cc1 the results were Pf growth 48h inactive, SARS PLpro yeast inactive, AMA1 RON2 block inactive and Pf growth 96h inactive.
`CC(=O)C1=C(O)C(=O)N(c2ccc(Br)cn2)C1c1ccc(Br)cc1` (stereo not given) gave Pf growth 48h inactive, SARS PLpro yeast inactive, AMA1 RON2 block inactive and Pf growth 96h inactive.
For CC(C)N(C(=O)CSc1nnc(NC(=O)c2cccs2)s1)C(C)C the results were Pf growth 48h inconclusive, SARS PLpro yeast inactive, AMA1 RON2 block inactive and Pf growth 96h 10.4µM.
CN(C)S(=O)(=O)c1ccc(C(=O)Nc2nnc(-c3cccs3)o2)cc1 was read as Pf growth 48h 13.1µM, SARS PLpro yeast inactive, AMA1 RON2 block inactive and Pf growth 96h inconclusive.
Screening CC(C)N(C)Cc1cn(C)nc1-c1ccc(Oc2ccccc2)cc1 returned Pf growth 48h inactive, SARS PLpro yeast inactive, AMA1 RON2 block inactive and Pf growth 96h 5.2µM.
CC(C)c1ccccc1NC(=O)COC(=O)c1c2c(nc3ccccc13)CCN(Cc1ccccc1)C2 was read as Pf growth 48h 8.28µM, SARS PLpro yeast inactive, AMA1 RON2 block inactive and Pf growth 96h 13.1µM.
`C=CCn1c(C(C)NC(=O)c2ccccc2)n[nH]c1=S` (stereo not given) gave Pf growth 48h inactive, SARS PLpro yeast inactive, AMA1 RON2 block inactive and Pf growth 96h inactive.
For CN=C1C=CC(=C(c2ccc(N(C)C)cc2)c2ccc(N(C)C)cc2)C=C1 the results were Pf growth 48h 0.21µM and Pf growth 96h 1.1µM.
Screening CCCCCc1cc(O)c2c(C)cc(=O)oc2c1 returned Pf growth 48h 2.62µM, SARS PLpro yeast inactive, AMA1 RON2 block inactive and Pf growth 96h inactive.
Screening COc1ccc(NC(=O)NCCCN2CCC(Cc3ccccc3)CC2)cc1 returned Pf growth 48h inactive, SARS PLpro yeast inactive, AMA1 RON2 block inactive and Pf growth 96h inconclusive.
COC(=O)C1=C(c2ccc(F)cc2OCc2ccccc2)C[C@@H]2CC[C@H]1N2C(=O)NCCOc1ccccc1 was read as Pf growth 48h 5.86µM, SARS PLpro yeast inactive, AMA1 RON2 block inactive and Pf growth 96h inconclusive.
Cc1ccc(-c2nn(-c3ccccc3)cc2C(=O)O)o1 was read as Pf growth 48h inactive, SARS PLpro yeast inactive and Pf growth 96h inactive.
For CC(C)Cn1c(=O)c(-[n+]2ccccc2)c([O-])c2ccccc21 the results were Pf growth 48h inactive, SARS PLpro yeast inactive, AMA1 RON2 block inactive and Pf growth 96h 13.1µM.
For CCc1ccccc1NC(=O)c1cc(C)no1 the results were Pf growth 48h inactive, SARS PLpro yeast inactive, AMA1 RON2 block inactive and Pf growth 96h inactive.
O=c1c2ccccc2ncn1-c1cccc(Br)c1 was read as Pf growth 48h inactive, SARS PLpro yeast inactive, AMA1 RON2 block inactive and Pf growth 96h 1.65µM.
Cn1c2ccccc2c(=O)c2cc(C#Cc3ccsc3)ccc21 was read as Pf growth 48h inactive, SARS PLpro yeast inactive, AMA1 RON2 block inactive and Pf growth 96h inconclusive.
CCCCCCCNC(=O)COc1ccc2c(c1)C(=O)CC(C)(C)O2 was read as SARS PLpro yeast inactive, AMA1 RON2 block inactive and Pf growth 96h inconclusive.
CCS(=O)(=O)N1CCC(C(=O)NCCc2ccc(C)cc2)CC1 was read as Pf growth 48h inactive, SARS PLpro yeast inactive, AMA1 RON2 block inactive and Pf growth 96h inconclusive.
COc1ccc([C@H]2C[C@H](O)C[C@@H](CCn3cc(-c4ccccc4)nn3)O2)cc1 was read as AMA1 RON2 block inactive.
For CNC(=O)Cn1ncc2c(C)n(Cc3ccc(C)cc3)c(C)c2c1=O the results were Pf growth 48h inactive, SARS PLpro yeast inactive, AMA1 RON2 block inactive and Pf growth 96h inactive.
O=C(N/N=C/c1nn(-c2ccccc2)cc1-c1ccc(Cl)cc1)c1ccncc1 was read as Pf growth 48h 2.08µM, SARS PLpro yeast inactive and Pf growth 96h inconclusive.
`Cc1nc(C)c(C(=O)N/N=C/c2cc(Br)ccc2O)s1` gave Pf growth 48h 2.33µM, SARS PLpro yeast inactive, AMA1 RON2 block inactive and Pf growth 96h 5.22µM.
O=[N+]([O-])c1ccc(-c2cn3c(n2)SCC3)cc1 was read as AMA1 RON2 block inactive.
Screening CCc1cc2c(=O)c(-c3nc4ccccc4[nH]3)coc2cc1OC(=O)N1CCOCC1 returned Pf growth 48h inactive, SARS PLpro yeast inactive, AMA1 RON2 block inactive and Pf growth 96h inactive.
For Cc1ncc(CO)c2c1Oc1nc(-c3ccccc3)nc(SCC(=O)N(C)c3ccccc3)c1C2 the results were Pf growth 48h inconclusive and Pf growth 96h 13µM.
For Cc1ccc(CN2C3=NCCCN3c3ccccc32)cc1 the results were Pf growth 48h 11.7µM, SARS PLpro yeast inactive, AMA1 RON2 block inactive and Pf growth 96h inconclusive.
Screening COc1cc(CNc2ccc(N3CCCC3)cc2)cc(Cl)c1OC returned Pf growth 48h 3.3µM, SARS PLpro yeast inactive, AMA1 RON2 block inconclusive and Pf growth 96h inactive.
For CCOc1ccc(CCNC(=O)CN2CCN(Cc3ccccc3F)C2=O)cc1OCC the results were Pf growth 48h inconclusive, SARS PLpro yeast inactive, AMA1 RON2 block inactive and Pf growth 96h 1.47µM.

Bioassay records (PubChem)
